According to PubChem BioAssay (Tox21):
Values without a mark were called inactive. Results filed as inconclusive are left out. A call without a number means that no potency is given here. Activity calls are given as the source filed them. Unless noted, calls come from the whole dose curve; as a rule, active = well fitted curve in the direction sought with a large enough effect in the repeat runs; inconclusive = weak or mixed curves; inactive = no such curve, though single readings can be large; an effect the other way counts as inactive or inconclusive.

Experiments:
[1] = qHTS assay to identify small molecule agonists of H2AX (AID 1224845; active = well fitted activation curve with a large enough effect in the signal ratio in the repeat runs, not every such curve was filed as active; the % refers to the signal ratio)
Procedure, shortened: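 Phospho-H2AX Ser139 measured by HTRF (ex 320 nm; em 665 and 620 nm) after 24 hr antibody incubation. Compounds, 15 concentrations, 0.76% DMSO, were applied to CHO-K1 cells for 3hr at 37C before lysis.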

[2] = qHTS assay to identify small molecule agonists of the hypoxia (HIF-1) signaling pathway (AID 1224846; active = well fitted activation curve with a large enough effect in the signal ratio in the repeat runs, not every such curve was filed as active; the % refers to the signal ratio)
Procedure, shortened: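 A low-serum medium (0.5% dialyzed FBS) holding 2,000 HRE-bla ME-180 cells per well is preincubated for 5 hrs, dosed with compounds by pintool, and kept a further 17 hrs at 37C, 5% CO2 before CCF4-AM FRET detection of beta-lactamase.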

[3] = qHTS assay to identify small molecule agonists of H2AX - cell viability counter screen (AID 1224847; calls by dose curve; note: nearly all actives have a fitted effect of over 30% in size; note: potency is the fitted concentration of half-maximal effect)
Procedure, shortened: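 Cells plated first: CHO-K1, 1000 per well in 10% FBS medium, incubated overnight at 37C. Then 15-point compound titration added (final DMSO 0.76%) for 3 hr. Finally CellTiter-Glo added and luminescence read.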

[4] = qHTS assay to identify small molecule antagonists of the estrogen related receptor (ERR) signaling pathway from Tox21 library (AID 1224848); note: nearly all actives have a fitted effect of over 50% in size; note: potency is the fitted concentration of half-maximal effect
Procedure, shortened: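 Reading was by luminescence 30 min after ONE-Glo addition. Before that, ERR cells at 2,000 per well had rested 6 h at 37 C/5% CO2 and then received pin-tooled compounds in DMSO for 18 h at 37 C.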

[5] = qHTS assay to identify small molecule agonists of the estrogen related receptor (ERR) signaling pathway from Tox21 library (AID 1224849; calls by dose curve; note: nearly all actives have a fitted effect of over 15% in size); conditions: ERR reporter cell line, ONE-Glo luciferase, 18 h; at 92.4 µM (top of the series) unless noted
Procedure, shortened: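 Screening used an NTP-provided ERR luciferase cell line. Compounds in DMSO were added 6 h after seeding and left 18 h at 37 C before a 30 min ONE-Glo step and luminescence reading.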

[6] = qHTS RealTime-Glo MT Cell Viability Assay in HepG2 cells - 24 hour (AID 1224867); note: nearly all actives have a fitted effect of over 50% in size
Procedure, shortened: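 Cells + NanoLuc/prosubstrate dispensed (600 cells/well) → 5 h at 37 C/5% CO2 → compounds in DMSO transferred → 40 h incubation at 37 C, luminescence read at 0, 8, 16, 24, 32, 40 h.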

[7] = qHTS RealTime-Glo MT Cell Viability Assay in HEK293 cells - 32 hour (AID 1224868); note: top concentration of the series differs between compounds; nearly all actives have a fitted effect of over 50% in size
Procedure, shortened: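 Tox21 10K qHTS, HEK293, 600 cells/well, RealTime-Glo reagent co-dispensed with cells; 5 h preincubation, compound by pintool, 37 C, luminescence at 0–40 h.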

[8] = A CellTox Green Cytotoxicity Assay to monitor cytotoxicity in HEK293 cells - 0 hour (AID 1224869); note: nearly all actives have a fitted effect of over 50% in size; note: potency is the fitted concentration of half-maximal effect
Procedure, shortened: (§1)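 Fluorescence intensity, read at 0, 8, 16, 24, 32 and 40 h of compound treatment, reflected dye binding to DNA of dead HEK293 cells; compounds (23 nL, DMSO) were added 5 h after plating cells with reagent.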

[9] = qHTS RealTime-Glo MT Cell Viability Assay in HepG2 cells - 40 hour (AID 1224870); note: nearly all actives have a fitted effect of over 50% in size; note: potency is the fitted concentration of half-maximal effect
Procedure, shortened: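 Real-time viability: cells seeded at 600 per well together with NanoLuc and cell-permeant prosubstrate, compounds added after 5 h incubation. Luminescence tracked at 0, 8, 16, 24, 32 and 40 h of exposure.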

[10] = A CellTox Green Cytotoxicity Assay to monitor cytotoxicity in HEK293 cells - 40 hour (AID 1224871); note: nearly all actives have a fitted effect of over 45% in size; note: potency is the fitted concentration of half-maximal effect
Procedure, shortened: as §1

Structure (SMILES)	Potency [1]	Potency [2]	Potency [3]	Potency [4]	activity change, positive = activation [5]	Potency [6]	Potency [7]	Potency [8]	Potency [9]	Potency [10]
Cc1c(N)cccc1[N+](=O)[O-]	inactive	inactive	inactive	inactive	-14.7%	inactive	inactive	inactive	inactive	inactive
C=CCOC(=O)CCC1CCCCC1	inactive	inactive	inactive	inactive	-4.2%	inactive	–	inactive	inactive	inactive
NC(=O)C(c1ccccc1)(c1ccccc1)[C@@H]1CCN(CCc2ccc3c(c2)CCO3)C1	inactive	inactive	inactive	inactive	-1.44% [at 42.5 µM]	inactive	–	21.3 µM (active)	inactive	21.3 µM (active)
CC(C)OC(=O)C(C)N(C(=O)c1ccccc1)c1ccc(F)c(Cl)c1 (stereo unspecified)	inactive	inactive	56.6 µM (active)	17.2 µM (active)	-51.7%	inactive	inactive	inactive	inactive	inactive
COC(C)(C)CCO	inactive	inactive	inactive	inactive	3.52%	inactive	inactive	inactive	inactive	inactive
CCCCCC[C@@H](O)C/C=C\CCCCCCCC(=O)OC	inactive	inactive	inactive	inactive	3.83%	inactive	inactive	inactive	inactive	inactive
COCCCN1CCC(NC(=O)c2cc(Cl)c(N)c3c2OCC3)CC1	inactive	inactive	inactive	inactive	5.44% [at 42.5 µM]	inactive	inactive	inactive	inactive	inactive
OC(C#CCN1CCCC1)(c1ccccc1)c1ccccc1	inactive	inactive	inactive	inactive	-10.1% [at 42.5 µM]	inactive	–	inactive	inactive	inactive
C1CCCNCCC1	inactive	inactive	inactive	inactive	-2.25%	inactive	inactive	inactive	inactive	inactive
C[N+]1(CC2COC(c3ccccc3)(C3CCCCC3)O2)CCCCC1 (stereo unspecified)	inactive	inactive	inactive	inactive	-8.13% [at 42.5 µM]	inactive	–	inactive	23.9 µM (active)	inactive
COc1ccc(C(=O)N2CCN(CC(=O)N3CCOCC3)CC2)cc1	inactive	inactive	inactive	inactive	4.84% [at 42.5 µM]	inactive	inactive	inactive	inactive	inactive
